# RECQ1 inh: inhibitors of human RECQ1 DNA helicase | P46063 | RECQ1 DNA unwinding, red fluorescence kinetic read | Potency, µM (doses to about 57.3 µM), inactives show at the top dose activity, negative = inhibition, actives largely listed as inhibitors | hit rate 0.54% among 240,000;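 further: plate controls were vehicle for no effect and no enzyme for full effect; nearly all actives have a fitted effect of over 30% in size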
#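 RECQ1T1 50 nM; forked duplex (20 bp + 30-nt ss tails) 200 nM, ATP 2 mM final; pH 8.0, 2 mM MgCl2, 2.5 ug/ml poly(dI-dC); 15 min compound preincubation; discontinuous kinetic read over 2 h at RT.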
# APEX1 inh: blocks human APE1 abasic DNA cleavage | P27695 | recombinant APE1, TAMRA/BHQ-2 abasic DNA cleavage fluorescence | Potency, µM (titrated, usually from 65.8 µM), for the others: at the highest dose activity change, negative = inhibition, usual class: inhibitors | hit rate 0.35% among 350,000;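 further: plate controls were vehicle for no effect and reference inhibitor for full effect; nearly all actives have a fitted effect of over 55% in size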
#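 APE1 at 0.75 nM preincubated 15 min at room temperature with compound. Reaction then started with 50 nM double-stranded THF-abasic substrate labelled with TAMRA/BHQ-2, and 525/598 nm fluorescence read kinetically. Activity taken as third-minus-first read difference, normalized to DMSO and NSC13755 controls.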
# BLM inh: inhibitors of human Bloom syndrome helicase BLM; Potency, µM (top dose mostly 56.1 µM), inactives show at the highest dose activity change, negative = inhibition, usual class: inhibitors; hit rate 0.2% among 350,000; P54132; recombinant BLM DNA unwinding, fluorescence dequenching;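 further: plate controls were vehicle for no effect and no enzyme for full effect; nearly all actives have a fitted effect of over 35% in size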
# WRN inhibitor: inhibitors of human WRN helicase | Q14191 | WRN helicase unwinding, fluorescent forked duplex, kinetic | Potency, µM (doses to about 114 µM), inactives show at the highest dose activity change, negative = inhibition, most hits filed as inhibitors | hit rate 0.46% among 360,000; further: nearly all actives have a fitted effect of over 55% in size
#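 Kinetic red-fluorescence monitoring (525/598 nm) tracks WRN helicase activity after 100 nM fluorophore-quencher forked duplex and 2 mM ATP are added to 20 nM enzyme pretreated 15 min at room temperature with compound.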
# L3MBTL1 inh: blocks human L3MBTL1 | Q9Y468 | AlphaScreen L3MBTL1–H3K9me1 peptide binding | Potency, µM (series often up to 57.1 µM), without a hit: at the highest dose activity, negative = inhibition, hits mostly inhibitors | hit rate 0.66% among 230,000 | AID 485360; further: nearly all actives have a fitted effect of over 60% in size
# Target sequence (Q9Y468 whole entry, looked up): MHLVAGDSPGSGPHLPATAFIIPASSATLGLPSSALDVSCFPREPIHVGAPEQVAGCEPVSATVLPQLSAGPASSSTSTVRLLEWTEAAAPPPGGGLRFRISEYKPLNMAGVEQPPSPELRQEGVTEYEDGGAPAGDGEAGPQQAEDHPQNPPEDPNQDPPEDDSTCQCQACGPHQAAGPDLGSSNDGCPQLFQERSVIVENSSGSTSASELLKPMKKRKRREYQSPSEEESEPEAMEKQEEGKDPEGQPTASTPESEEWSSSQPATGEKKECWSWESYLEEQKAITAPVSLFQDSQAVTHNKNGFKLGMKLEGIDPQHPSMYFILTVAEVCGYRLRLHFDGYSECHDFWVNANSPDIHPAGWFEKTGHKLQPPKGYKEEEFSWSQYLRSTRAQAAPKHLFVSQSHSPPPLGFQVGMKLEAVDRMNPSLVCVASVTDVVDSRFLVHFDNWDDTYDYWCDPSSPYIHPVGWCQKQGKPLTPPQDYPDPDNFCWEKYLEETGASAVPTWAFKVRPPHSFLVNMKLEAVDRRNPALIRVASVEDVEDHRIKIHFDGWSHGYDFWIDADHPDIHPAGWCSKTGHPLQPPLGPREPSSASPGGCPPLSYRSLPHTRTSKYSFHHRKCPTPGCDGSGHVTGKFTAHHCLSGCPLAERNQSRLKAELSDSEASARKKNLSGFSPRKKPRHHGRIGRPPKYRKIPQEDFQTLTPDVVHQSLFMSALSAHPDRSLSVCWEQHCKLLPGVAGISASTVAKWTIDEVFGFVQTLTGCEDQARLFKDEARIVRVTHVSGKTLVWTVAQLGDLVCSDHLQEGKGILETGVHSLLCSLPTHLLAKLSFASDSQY
#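 L3MBTL1 (50 nM) pre-complexed 30 min with biotinylated H3(1-15)K9me1 peptide (75 nM), then compounds added for 30 min at room temperature; AlphaScreen streptavidin donor/nickel chelate acceptor beads (10 ug/mL final) read after 30 min dark incubation.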
# An asterisk follows results filed as active; i = inactive; ? = inconclusive; . = not tested or not shown; ! = a repeat was not active; [ ] = another dose, or the depositor's remark. Sampled rows, rich in hits. Any-hit rate of the full collection: about 0.92%. The call rests on the fitted dose curve; in most records, active means well fitted curve in the direction sought with a large enough effect; inconclusive means small, poorly fitted or top-dose-only effect, or another doubt; inactive means no such curve, though single readings can be large; an effect the other way counts as inactive or inconclusive. Unless noted, on the % scale 0 is the no-effect control and ±100 the full control effect; potency means the concentration at half of the fitted maximal effect.
SMILES,RECQ1 inh,APEX1 inh,BLM inh,WRN inhibitor,L3MBTL1 inh
O=C1N/C(=C\c2ccc(O)cc2)C(=O)c2ccccc21,i,?,31.6µM*,?,-3.8%
c1coc(-c2ccc3nncn3c2)c1,.,.,.,17.8µM*,.
COc1cc(/C=C2/SC(=S)N(CC(=O)O)C2=O)ccc1OCC(=O)Nc1ccc(C)c(C)c1,.,4.74µM*,?,.,.
CCN(CCO)c1ccc(NC(=S)Nc2cccc(S(=O)(=O)N(C)C)c2)cc1,39.8µM*,?,-19.7%,-9.7%[11.6 µM],.
COC1=CC(=O)C(O)=C(CCCCCCC/C=C/CCCCCCCC2=C(O)C(=O)C=C(OC)C2=O)C1=O,.,.,.,35.5µM*,.
COc1ccc(C(=O)CSc2ccc(-c3ccco3)nn2)cc1,-23.1%,-2.5%,-20.8%,-25.3%,-23.0%
Oc1c(Cl)cc(Cl)cc1Sc1cc(Cl)cc(Cl)c1O,39.8µM*,8.4%,?,.,-11.4%
Cc1ccc(NC(=O)C(c2ccccc2)N2CCN(CC(=O)N3CCOCC3)CC2)cc1Cl (stereo unspecified),.,10.6µM*,.,-11.7%,-0.6%
Oc1ccc(/C=N/NC(=S)NCCN2CCOCC2)c(O)c1,-10.2%,-2.7%,-3.0%,-6.1%,22.4µM*
Cc1ccc(N2CC(NC(=O)c3ccccc3C(F)(F)F)CC2=O)cc1C (stereo unspecified),.,.,-1.4%,.,.
CCCCCC(=O)Nc1cc(S(=O)(=O)O)cc2cc(S(=O)(=O)O)cc(O)c12,.,.,.,6.31µM*,.
CCCCCCCCCCCCC/C=C/C(O)C(COP(=O)(O)OCCN)NC(=O)CCCCCCCCCCCCCCCCC (stereo unspecified),-15.8%,-9.4%,-12.1%,.,.
CC(=O)[C@H]1[C@@H]2C(=O)N(c3cccc(Cl)c3)C(=O)[C@@H]2[C@H]2c3ccccc3C=CN21,-20.7%,?,-21.1%,-6.2%,-3.8%
COc1cccc(/C=N/NC(=O)C(=O)N2CCCC2)c1O,-2.0%,-0.6%,1.3%,1.7%,22.4µM*
O=c1cc(/N=C/c2coc3cc(Br)ccc3c2=O)[nH]c(=S)[nH]1,-3.5%,-0.7%,0.5%,-28.7%,0.9%
COc1ccc(/C=N/Nc2nc(-c3cccnc3)nc3ccccc23)cc1OC,20µM*,-5.7%,3.1%,-21.1%,5.4%
O=C(Nc1cccc(N2C(=O)C=CC2=O)c1)c1cccs1,.,-10.9%,.,.,28.2µM*
CSc1sccc1/C=C(/C#N)C(=O)c1ccco1,.,29.6%,-6.1%,50.1µM*,.
O=C(NC(Cc1c[nH]c2ccccc12)C(=O)O)/C(=C\c1ccccc1)NC(=O)c1ccccc1 (stereo unspecified),.,73.3%,-3.6%,1.9%,.
Cc1cc(/C=N/NC(=O)C(O)(c2ccccc2)c2ccccc2)c(C)n1-c1cccc(C(=O)O)c1,-3.9%,4.3%,10µM*,?,?
COc1cccc(C2C(C#N)=C(N)OC(C(C)(C)C)=C2C#N)c1 (stereo unspecified),i,5.5%,-6.0%,-11.5%,-12.0%
CC(=O)N1CCCc2cc(S(=O)(=O)CCC(=O)N3CCN(c4cccc(C)c4)C(C)C3)ccc21 (stereo unspecified),-3.5%,?,-5.9%,-5.6%,.
CCCC(NC(=O)Cc1c(C)c2cc3c(C)c(C)oc3c(C)c2oc1=O)C(=O)N[C@@H](Cc1ccccc1)C(=O)O (stereo partly specified),.,21.2µM*,-10.7%,-15.7%,.
CCOC(=O)C(Nc1ccc2ccccc2c1)C(=O)OCC,-0.9%,-0.3%,-25.5%,-11.5%,28.2µM*
COC(=O)CNC(=O)[C@@]1(C)C=C[C@@H](Cc2ccccc2)N1C(C)=O,2.4%,-8.9%,16.6%,.,.
SMILES,RECQ1 inh,APEX1 inh,BLM inh,WRN inhibitor,L3MBTL1 inh
CCN(CC)C(=O)c1ccccc1NC(=O)c1cccc(S(=O)(=O)N(CC)CC)c1,-5.2%,-1.4%,3.1%,0.1%,4.3%
Cc1noc(C)c1-c1ccc2ncnc(NCC3CCN(C)CC3)c2c1,-0.3%,-2.4%,0.1%,.,.
C=C(CCC12O[C@H](C(=O)O)[C@@](O)(C(=O)O)[C@](C(=O)O)(O1)[C@H](OC(=O)/C=C/[C@@H](C)C[C@@H](C)CC)[C@H]2O)[C@@H](OC(C)=O)[C@H](C)Cc1ccccc1,i,-6.2%,22.4µM*,.,.
Cc1noc(C)c1-c1ccc2ncnc(NCc3ccco3)c2c1,1.6%,10.1%,5.9%,.,.
Cc1ccc(CNc2cccc(N3CCCCC3)c2)cc1,.,13.0%,.,.,.
CCCc1nc2ccccc2n1CC(O)COc1ccc(C(=O)OC)cc1 (stereo unspecified),.,.,-1.2%,.,.
C=CC1=C(C)C2=Cc3c(C=C)c(C)c4[n]3[Sn+2][n]3c(c(C)c(CCC(=O)O)c3=CC3=NC(=C4)C(C)=C3CCC(=O)O)=CC1=N2,39.8µM*,8.91µM*,-22.3%,.,.
COc1ccc(/C=N/N(C)C2=NS(=O)(=O)c3ccccc32)cc1,.,-16.6%,-3.5%,0.1%,.
C=C1C(=O)O[C@H]2[C@H]1CC/C(C)=C\CC[C@@]1(C)O[C@@H]21,.,1.7%[21 µM],.,.,.
C/C(=N\NC(=O)c1cnccn1)c1ccc([N+](=O)[O-])cc1,7.8%,1.6%,-1.4%,10.2%,-2.8%
Cc1ccc(-n2c(O)c(C=Nc3cc(C)on3)c3ccccc3c2=O)c(C)c1,-9.0%,-5.0%,-8.5%,50.1µM*,11.3%
CCCCc1cc2c(cn1)=C(OC(=O)C1CCCC1)C(C)(OC(=O)CC)C(=O)C=2 (stereo unspecified),i[11.5 µM],-1.9%[12.4 µM],-4.6%[12.4 µM],.,.
CC(C)C(C(=O)O)N1C(=O)/C(=C/c2ccc(Br)cc2)SC1=S (stereo unspecified),-16.2%,-3.9%,-19.9%,.,.
COc1ccc(Cl)cc1NC(=O)NN1CCN(C)CC1,.,13.4µM*,-18.1%,14.3%,.
COc1ccc2nc3oc(C(=O)Nc4cccc(C(F)(F)F)c4)cc3cc2c1,.,.,0.3%,.,.
CCN1CCN(Cc2ccc(NC(=O)c3ccc(C)c(/C=C/c4cnc(Nc5cc(N6CCNCC6)nc(C)n5)cn4)c3)cc2C(F)(F)F)CC1,.,?,33.3%,20µM*!,-3.8%
